# Compounds with a hit are over-represented: about 11% of the library has one in this group of screens.
# PNC inhibitor – inhibitors of perinucleolar compartment assembly; PC3M PTB-GFP, PNC prevalence imaging, 16 h; active compounds read low; activity change (PNC), negative = inhibition, % at 10 µM; 3.1% of 140,000 active;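 active = readout at or below -70, meaning at least 70% loss of cells showing the perinucleolar compartment, a nuclear body marking cancer cells; inconclusive = readout between -30 and a set limit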;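 also: plate controls were DMSO wells for no effect and camptothecin positive control wells for full effect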
#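 Compounds are pinned in duplicate onto adhered PC3M cells stably expressing GFP-tagged PTB and incubated 16 h at 37 C. Cells are then fixed, nuclei stained with Hoechst, and PNC-positive cells counted.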
# ALDH1A1 block – blocks purified human ALDH1A1 activity | P00352 | Purified ALDH1A1, NADH fluorescence, propionaldehyde substrate | Potency, µM (top dose mostly 75.3 µM), for the others: top-dose activity, negative = inhibition, actives largely listed as inhibitors | 7.3% of 220,000 active | AID 1030;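 also: potency is read from the fitted curve at half-maximal effect; plate controls were no enzyme wells and a reference inhibitor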
# HPGD inh – inhibitors of human 15-hydroxyprostaglandin dehydrogenase (HPGD); P15428; AID 894; Potency, µM, without a hit: at the highest dose activity change, negative = inhibition, hits mostly inhibitors; purified HPGD, NADH fluorescence kinetic, PGE2 substrate; 4.3% of 150,000 active; also: potency is read from the fitted curve at half-maximal effect
# Target sequence (P15428 whole entry, looked up): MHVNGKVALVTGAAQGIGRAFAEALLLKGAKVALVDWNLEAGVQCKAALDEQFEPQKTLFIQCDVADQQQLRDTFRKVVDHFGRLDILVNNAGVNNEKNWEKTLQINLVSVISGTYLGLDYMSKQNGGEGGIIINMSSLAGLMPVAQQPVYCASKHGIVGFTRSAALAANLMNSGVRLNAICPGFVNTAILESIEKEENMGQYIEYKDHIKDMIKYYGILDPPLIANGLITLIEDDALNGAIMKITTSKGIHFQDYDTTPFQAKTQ
#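 NADH formation kinetics: reaction with 30 uM PGE2 and 1 mM NAD+ (final), 20 nM enzyme, Tris-HCl pH 8 with Tween 20, after 15 min compound preincubation at room temperature. Fluorescence change, last versus first of five reads.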
# An asterisk follows results filed as active; ? = inconclusive; nt = no result given; ! = a repeat was not active; [ ] = remark or other dose. Unless noted, calls follow the shape of the dose curve; as a rule, active = well fitted inhibition curve with a large enough effect (not every such curve was filed as active); inconclusive = small, poorly fitted or top-dose-only effect, or another doubt; inactive = no such curve, though single readings can be large or run the other way. Unless noted, % is scaled to controls: 0 for no effect and ±100 for the full control effect.
SMILES,PNC inhibitor,ALDH1A1 block,HPGD inh
CC1CCN(C(=O)CCCOc2cc(=O)n(C)c3ccccc23)CC1,?,?,7.9µM*
CCC(c1nnc(SCC(=O)NCCc2ccc(Cl)cc2Cl)o1)N(C)C (centres undefined),13,16µM*,14µM*
Cc1nnc(SCC(=O)Nc2sc3c(c2C(N)=O)CCCC3)[nH]c1=O,60,-5%,-13%
Cn1cc(C(=O)N/N=C/C2=C(N3CCOCC3)C(=C\c3ccccc3)/CC2)ccc1=O,?,-10%,-4%
CCOC(=O)N1CCN(c2c(-c3ccc(C(C)C)cc3)c(=O)c2=O)CC1,2,-13%,-12%
Cc1ccc(NC2=NCC(=O)N2C2CCCC2)cc1,nt,1%,nt
CCOC(=O)C1=C(Cc2ccc(Cl)cc2)C(=O)c2ccccc2C1=O,51,?,3.5µM*
COc1ccc(OC)c(/C(O)=C/C(=O)C(=O)Nc2ccccc2OC)c1,-9,2%,-24%
C/C(=N\NC(=O)C(N)=O)c1cccc(C(F)(F)F)c1,nt,-4%,nt
CC(C)NC(=O)C(OC(=O)c1ccccc1)C(OC(=O)c1ccccc1)C(=O)O (centres undefined),-2,1%,-3%
Cc1nc2cnc(Oc3ccccc3)nc2n(CCC#N)c1=O,nt,?,-15%
COc1ccc(-c2csc(N)n2)cc1F,nt,11µM*,nt
CCCN1c2cccc3cccc(c23)S1(=O)=O,28,?,-27%
Cc1nn(C)c(C)c1Nc1ccc(N2C(=O)C3CC=CCC3C2=O)cc1[N+](=O)[O-] (centres undefined),nt,-6%,nt
O=C(NC1CCCCC1)C1CCN(c2nccs2)CC1,7,-3%,-10%
CC(=O)c1cccc(OCC(=O)c2cc(C)n(-c3cc(C)on3)c2C)c1,?,7%,-19%
Fc1ccc(-c2nc3ccncc3[nH]2)cc1,35,?,-14%
Cc1c(C=C2C(=O)c3ccccc3C2=O)cc(C#N)n1C,nt,-4%,nt
CC1=C(C(=O)OCc2ccccc2)C(C2CC2)NC(=O)N1CCCCCC(=O)O (centres undefined),nt,?,-11%
Cc1ccccc1/C=C/C1=NCCN1,nt,?,5%
CSc1cccc(NC(=O)C2CCN(C(=O)c3ccccc3C)CC2)c1,-10,5%,-4%
CCn1c(COc2ccc3c(c2)OCO3)nnc1SCC(=O)c1ccc(Cl)cc1,3,2%,-9%
Cc1nc(N)sc1-c1csc(NCc2ccccc2)n1,-21,2.2µM*,18µM*
Cc1csc(NC(=O)c2ccc(OCC3CCCO3)cc2)n1 (centres undefined),nt,-13%,nt
O=C(N/N=C1/C[C@@H](O)[C@@H](O)[C@@H]2[C@@H]3C(=O)N(Cc4ccc5c(c4)OCO5)C(=O)[C@H]3CC[C@@H]12)OCc1ccccc1,nt,8%[13.5 µM],nt
SMILES,PNC inhibitor,ALDH1A1 block,HPGD inh
Cc1ccc(C)c(N2CCN(C(=O)CCCN3C(=S)NC(C)(C)CC3C)CC2)c1 (centres undefined),0,?,-6%
O=C(c1ccco1)N1CCN(Cc2nc3ccc([N+](=O)[O-])cc3c(=O)n2-c2ccccc2F)CC1,-4,?,-16%
O=C(CSc1ncn[nH]1)Nc1ccc(OCc2ccccc2)cc1,nt,-10%,nt
O=C(/C=C/c1ccc(O)c(O)c1)OC(Cc1ccc(O)c(O)c1)C(=O)O (centres undefined),nt,-15%,22µM*!
COc1ccc(-n2ncc3c(SCC(=O)N4CCN(c5ccccc5OC)CC4)ncnc32)cc1,-119*,?,-21%
COc1ccc(C(=O)N2CCN(S(=O)(=O)N3CCOCC3)CC2)cc1OC,32,11%,-4%
O=C(NN1C(=O)/C(=C\c2ccc(O)c([N+](=O)[O-])c2)SC1=S)c1ccccc1Cl,nt,14µM*,nt
COc1cc(OC)cc(-c2nc(-c3ccccc3OC)no2)c1,11,-5%,-13%
O=C(ON=C1CCN(S(=O)(=O)c2ccccc2)CC1)c1ccc(F)cc1,-100*,2%,-9%
O=C1N/C(=N/S(=O)(=O)c2ccccc2)S/C1=C/c1cccnc1,?,-2%,?
CCN(CC)c1ccc(N)cc1,nt,3.2µM*,-16%
CC(=O)c1ccccc1Oc1nc(CN2CCOCC2)nc2scc(-c3cccs3)c12,4,22µM*,-5%
CCOc1ccc(CN(C)C(=O)CCl)cc1,nt,0.05µM*,nt
CCCC[C@@H]1C[C@H]1C(NC(=O)c1cccs1)c1ccccc1C(F)(F)F (some centres undefined),nt,-10%,?
NNc1cc(C(=O)O)ccc1Cl,nt,22µM*,nt
N/N=c1\sc2ccccc2n1-c1ccccc1,15,?,-19%

# High-throughput results deposited in PubChem BioAssay by National Center for Advancing Translational Sciences (NCATS).
